Experimental findings from PubChem BioAssay are described below.

The nature of assay [1]: anti-His antibody binders, primary screen, artefact control for SMM control protein annotation, biochemical, small-molecule microarray, 635 nm fluorescence (AID 1128).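 Further: score merges feature fluorescence with signal-to-noise for each printed compound spot.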 The note with it: anti-His Alexa647 antibody binding, higher = more signal.
The test system of assay [2] is Human papillomavirus type 1a E7 protein (residues 1-88). Briefly: HPV1a E7 small-molecule binders, primary screen, biochemical, small-molecule microarray, residues 1-88, 635 nm (AID 1129). The conditions noted are these: small-molecule microarray binding, fluorescence 635 nm; higher = more signal.
Assay [3] deals with Focal adhesion kinase 1 (Homo sapiens) (UniProt Q05397). Briefly: small-molecule microarray binders of FAK, primary screen, biochemical, 635/667 nm fluorescence, BSA, DTT (AID 1130).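 Further: composite of spot emission at 667 nm and signal to noise over triplicate slides.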 The conditions noted are these: PTK2 binding, 635 nm fluorescence, higher = more signal.
Assay [4] concerns Fibrinogen (Alexa647-labelled). Description: fibrinogen binders on compound microarrays, profiling panel, artefact control for SMM control-protein annotation, biochemical, small-molecule microarray, 635/667 nm fluorescence (AID 1131).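 Further: z-score merges 667 nm fluorescence with per-spot signal-to-noise over triplicate slides.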 The note with it: fibrinogen-A647 binding fluorescence, higher = more signal.
The target in assay [5] is Follistatin (Homo sapiens) (UniProt P19883). Briefly: follistatin binders on small-molecule microarrays, primary screen, biochemical, small-molecule microarray, 635/667 nm fluorescence (AID 1132). The note with it: FST binding, 635 nm fluorescence, higher = more signal.
For assay [6], the target named is Fibroblast growth factor 2 (Homo sapiens) (UniProt P09038). Description: FGF2 binders on small-molecule microarrays, primary screen, biochemical, small-molecule microarray, 635/667 nm fluorescence (AID 1133). The conditions noted are these: small-molecule microarray binding, FGF2, fluorescence 635/667; higher = more signal.
The nature of assay [7]: mitochondrial membrane potential change in A549 cells, profiling panel, cell-based, JC-1 fluorescence, basal, 24 h, 100 nL (AID 1138).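 Further: A549 lung adenocarcinoma cells under basal conditions with no added stimulus; test concentration not given here.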 The note with it: higher = more signal.
The next assay has as its system Lefty1. Description: Lefty1 binders on small-molecule microarrays, primary screen, biochemical, small-molecule microarray, 635/667 nm fluorescence (AID 1139). The note with it: small-molecule microarray binding, fluorescence 635/667; higher = more signal.
Assay [8] deals with wheat germ agglutinin (Triticum aestivum), Alexa647-labelled. Briefly: wheat germ agglutinin binders on compound microarrays, profiling panel, artefact control for SMM control-protein annotation, biochemical, small-molecule microarray, 635/667 nm fluorescence (AID 1140).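 Further: score merges 667 nm feature emission with signal to noise over triplicate slides.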 The note with it: WGA-A647 binding, 635 nm fluorescence, higher = more signal.
Assay [9] concerns the target Luciferin 4-monooxygenase (Photinus pyralis) (UniProt P08659). Description: firefly luciferase enzyme inhibitors, primary screen, biochemical, luminescence, purified enzyme, 2006 set (AID 1141).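 Further: cell-free assay with purified firefly luciferase at 100 ng per well in PBS; test concentration not given here.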 The note with it: SteadyGlo luminescence, 30 min, higher = more signal, called active from +8 up or from −8 down.

The source made the active and inactive calls.

Sequence of Follistatin (Homo sapiens) (P19883 whole entry, looked up): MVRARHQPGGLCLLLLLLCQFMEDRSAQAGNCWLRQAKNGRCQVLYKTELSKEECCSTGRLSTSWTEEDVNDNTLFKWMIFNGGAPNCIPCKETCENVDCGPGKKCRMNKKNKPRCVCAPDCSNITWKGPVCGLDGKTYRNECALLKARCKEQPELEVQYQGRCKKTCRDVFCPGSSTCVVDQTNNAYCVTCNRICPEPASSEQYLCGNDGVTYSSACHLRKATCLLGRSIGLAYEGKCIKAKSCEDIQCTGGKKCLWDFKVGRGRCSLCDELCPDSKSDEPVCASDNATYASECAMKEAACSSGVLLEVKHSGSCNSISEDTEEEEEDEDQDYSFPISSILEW
Sequence of Focal adhesion kinase 1 (Homo sapiens) (Q05397 whole entry, looked up): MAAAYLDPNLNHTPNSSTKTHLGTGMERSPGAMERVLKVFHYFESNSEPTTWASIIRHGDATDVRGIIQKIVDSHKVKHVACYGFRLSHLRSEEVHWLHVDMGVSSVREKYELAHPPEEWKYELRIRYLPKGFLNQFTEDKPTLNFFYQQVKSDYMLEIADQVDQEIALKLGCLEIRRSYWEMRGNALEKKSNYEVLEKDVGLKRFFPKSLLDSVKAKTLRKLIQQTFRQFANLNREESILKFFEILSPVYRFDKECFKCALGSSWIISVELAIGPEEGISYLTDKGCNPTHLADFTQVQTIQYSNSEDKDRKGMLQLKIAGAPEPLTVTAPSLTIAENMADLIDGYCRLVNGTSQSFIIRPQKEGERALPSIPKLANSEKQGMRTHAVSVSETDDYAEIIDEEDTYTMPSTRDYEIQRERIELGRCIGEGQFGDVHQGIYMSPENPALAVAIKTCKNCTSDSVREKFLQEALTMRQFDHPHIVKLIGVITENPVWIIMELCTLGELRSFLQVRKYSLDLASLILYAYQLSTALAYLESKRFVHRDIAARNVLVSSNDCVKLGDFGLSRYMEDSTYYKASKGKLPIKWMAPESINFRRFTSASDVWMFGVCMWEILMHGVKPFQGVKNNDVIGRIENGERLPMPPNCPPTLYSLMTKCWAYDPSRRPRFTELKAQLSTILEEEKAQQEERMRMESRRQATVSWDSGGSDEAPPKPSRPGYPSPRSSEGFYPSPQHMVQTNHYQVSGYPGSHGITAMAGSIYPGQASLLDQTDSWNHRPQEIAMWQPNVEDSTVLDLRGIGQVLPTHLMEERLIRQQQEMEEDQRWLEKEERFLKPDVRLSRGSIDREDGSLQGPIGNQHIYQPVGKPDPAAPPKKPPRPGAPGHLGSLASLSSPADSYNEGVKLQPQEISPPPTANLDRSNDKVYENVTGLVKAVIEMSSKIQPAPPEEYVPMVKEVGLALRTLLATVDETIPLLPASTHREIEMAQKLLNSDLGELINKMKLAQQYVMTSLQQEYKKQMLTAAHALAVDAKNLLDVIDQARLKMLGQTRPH
Sequence of Luciferin 4-monooxygenase (Photinus pyralis) (P08659 whole entry, looked up): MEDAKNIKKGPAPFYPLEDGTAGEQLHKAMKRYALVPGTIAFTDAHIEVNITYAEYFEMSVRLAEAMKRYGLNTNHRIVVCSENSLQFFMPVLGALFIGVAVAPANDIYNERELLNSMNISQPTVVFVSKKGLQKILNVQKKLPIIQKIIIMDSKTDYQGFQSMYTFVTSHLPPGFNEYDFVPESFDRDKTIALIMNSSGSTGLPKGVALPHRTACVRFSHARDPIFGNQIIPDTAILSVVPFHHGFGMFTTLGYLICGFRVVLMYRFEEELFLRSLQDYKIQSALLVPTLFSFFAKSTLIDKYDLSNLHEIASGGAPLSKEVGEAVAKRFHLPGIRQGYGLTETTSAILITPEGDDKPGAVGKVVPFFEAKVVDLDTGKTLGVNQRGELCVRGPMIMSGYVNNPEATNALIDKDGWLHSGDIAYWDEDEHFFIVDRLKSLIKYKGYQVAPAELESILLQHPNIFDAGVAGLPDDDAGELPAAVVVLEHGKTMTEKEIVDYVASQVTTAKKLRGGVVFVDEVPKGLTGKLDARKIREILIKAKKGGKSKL
Sequence of Fibroblast growth factor 2 (Homo sapiens) (P09038 whole entry, looked up): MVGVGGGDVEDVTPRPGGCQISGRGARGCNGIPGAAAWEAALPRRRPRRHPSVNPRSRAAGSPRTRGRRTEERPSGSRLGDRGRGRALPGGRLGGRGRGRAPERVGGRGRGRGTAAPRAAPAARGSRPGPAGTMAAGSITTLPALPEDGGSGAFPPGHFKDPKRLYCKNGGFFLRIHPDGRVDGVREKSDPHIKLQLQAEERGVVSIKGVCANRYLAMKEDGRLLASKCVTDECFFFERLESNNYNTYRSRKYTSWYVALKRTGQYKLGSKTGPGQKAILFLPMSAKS

Turning to `CCOC(=O)c1cn(C[C@H](Cc2ccccc2)NC(=O)N[C@H](CO)CCc2oc(C(C)=O)c(C(=O)OC)c2C(=O)OC)nn1`, the composite z-score in assay [1] is 0.0033; in assay [2] it was 1.18; in assay [3], 0.123; in [4], 0.812; in assay [5], 1.31; in assay [6] it was 1.66. For the same compound, the composite z-score with Lefty1 was found to be 1.59; in assay [8], 0.493. Moreover, the z-score in [7] is -0.391; in assay [9], 0.783 (inactive).
As to `CC(C)=C1C(=O)C(c2ccccc2)=C2CN3C(=O)N(CCc4ccccc4)C(=O)[C@]3(C)[C@H]21`, the composite z-score in [1] is -0.0854; in [2] it was 0.871; in assay [3], 0.701; in assay [4] it was 0.679; in assay [5] it was 0.21; in assay [6], -0.648. Also, the composite z-score in the assay with Lefty1 was -0.455; in assay [8], 0.673. Besides, the z-score in assay [7] was 1.77; in [9], 0.0775 (inactive).
Regarding `CN(C)c1ccc(C(O)C2C=CC3C(=O)N(Cc4ccccc4)C(=O)C3N2n2cnnc2)cc1` (stereo not given), the composite z-score in assay [1] is 0.108; in assay [2], 0.115; in [3], -0.535; in [4], 0.32; in assay [5], 0.225; in assay [6], 0.239. Also, the composite z-score was -0.231 in the assay on Lefty1 and 0.0743 in [8]. Further, the z-score in assay [7] is -0.269; in assay [9] it was -1.66 (inactive).
`CC(C)C[C@@H]1NC(=O)[C@@H]2C[C@H](C(=O)NCCCCCCNC(=O)CS)[C@H](c3cccc(OCCO)c3)N2C1=O`: the composite z-score in [1] is 1.74; in assay [2], 1.26; in assay [3] it was 0.114; in [4], 0.892; in assay [5], 1.42; in assay [6] it was 1.71. Also, the composite z-score amounted to 1.44 in the assay with Lefty1 and 0.875 in assay [8]. In addition, the z-score is -0.0497 in [7] and -0.986 (inactive) in assay [9].
In the case of `COC(=O)[C@@]1(Cc2ccccc2)[C@H]2c3cc(C(=O)N(C)C)n(CCSC(=N)N)c3C[C@H]2CN1C(=O)c1ccccc1`, the composite z-score in assay [1] is 0.367; in assay [2] it was 0.336; in assay [3], 0.117; in assay [4], 0.869; in assay [5], -0.239; in [6], 0.277. For the same compound, the composite z-score with Lefty1 was -0.318; in assay [8], 0.164. The figures for the z-score in assay [7] and in assay [9] were 0.378 and 1.13 (inactive), respectively.
Consider `O=C(NCc1ccccc1)[C@@H]1c2ccccc2C(=O)N(Cc2cc(C(F)(F)F)cc(C(F)(F)F)c2)[C@H]1c1ccc(CO)cc1`, for which the composite z-score in assay [1] was 0.618; in [2] it was 1.14; in [3] it was 0.576; in assay [4], 0.638; in [5], 1.36; in assay [6], 1.06. In addition, the results for the composite z-score (with Lefty1; in [8]) were 0.991 and 0.452, respectively. In addition, the z-score is 0.473 in assay [7] and 1.14 (inactive) in assay [9].
Take `CCN(CC)c1ccc(N2CC=CC34O[C@@H]5C=CCCOC(=O)C5[C@H]3C(=O)N(C(C)CO)[C@@H]4C2=O)cc1` (stereo not given in full): the composite z-score is 1.72 in assay [1]; 0.649 in assay [2]; 0.339 in [3]; -0.943 in [4]; 0.461 in [5]; -0.199 in assay [6]. Also, the composite z-score in the assay on Lefty1 was determined as 0.399; in assay [8] it was 0.329. For the same compound, the z-score was 0.337 in assay [7] and -0.421 (inactive) in assay [9].
For `COCCOC(=O)N1C(=O)[C@@]2(c3cc(C#CCC(C(=O)OC)C(=O)OC)ccc31)[C@H](C(=O)Nc1nc3ccccc3s1)[C@H]1C(=O)O[C@H](c3ccccc3)[C@H](c3ccccc3)N1[C@@H]2c1ccc(OCCO)cc1`, the composite z-score in assay [1] was determined as 2.33; in [2] it was 0.988; in [3], 0.35; in [4], 0.746; in assay [5], 1.39; in assay [6] it was 1.79. For the same compound, the composite z-score with Lefty1 was found to be 1.64; in assay [8] it was 0.44. In addition, the z-score in [7] was -2.33; in assay [9], -4.07 (inactive).
As to `CN(C)CCCC[C@@H]1NC(=O)[C@@H]2C[C@H](C(=O)NCCCCCCNC(=O)CS)[C@H](c3ccc(O)cc3)N2C1=O`, the composite z-score in [1] was 2.26; in assay [2], 0.91; in [3], 0.335; in [4], 0.767; in [5] it was 1.31; in assay [6], 1.87. Moreover, the composite z-score in the assay on Lefty1 was 1.38; in assay [8] it was -0.204. In addition, the z-score in [7] is -0.15; in assay [9], -0.25 (inactive).
For `C=CCOC(=O)[C@@H]1[C@H]2C(=O)O[C@H](c3ccccc3)[C@H](c3ccccc3)N2[C@H](c2ccc(OCCOC(=O)[C@H]3C[C@H]4C(=O)N5CCC[C@H]5C(=O)N4[C@H]3c3cccc(OCCO)c3)cc2)[C@@]12C(=O)Nc1ccc(I)cc12`, the composite z-score was 1.04 in [1]; 0.994 in assay [2]; 0.746 in assay [3]; 0.241 in assay [4]; 1.4 in assay [5]; 1.38 in assay [6]. Besides, the composite z-score in the assay on Lefty1 is 1.44; in assay [8], 0.555. Further, the z-score was -1.32 in [7] and 0.0266 (inactive) in assay [9].
On to `CC(C)c1nc2cc(Br)ccc2c(=O)o1`, for which the composite z-score in assay [1] was 0.405; in assay [2], 0.854; in assay [3] it was 0.224; in assay [4] it was 0.871; in assay [5] it was 0.296; in [6], -0.357. The composite z-score in the assay with Lefty1 is -0.0283; in assay [8], 0.834. Moreover, the z-score in assay [7] was 0.48; in [9] it was 0.672 (inactive).
Consider `O=C(NCc1ccccc1)[C@@H]1c2ccccc2C(=O)N(Cc2ccc(OC(F)(F)F)cc2)[C@H]1c1ccc(CO)cc1`, for which the composite z-score in assay [1] was 2.71; in assay [2] it was 0.277; in [3], 0.442; in [4], -0.222; in assay [5], 0.616; in assay [6], 0.0415. Besides, the composite z-score with Lefty1 is -0.9; in assay [8], -0.416. Further, the results for the z-score in assay [7] and in [9] were 2.79 and -0.828 (inactive), respectively.
Regarding `[N-]=[N+]=Nc1ccccc1C[C@@]1(C(=O)NCc2ccccc2)N=C(c2ccc(OCCCO)cc2)O[C@@H]1c1ccccc1N=[N+]=[N-]`, the composite z-score is 1.27 in assay [1]; 1.17 in [2]; 0.268 in assay [3]; 0.664 in [4]; 1.32 in assay [5]; 0.32 in assay [6]. Further, the composite z-score was -0.0327 with Lefty1 and 1.03 in [8]. The z-score is 0.197 in [7] and -2.56 (inactive) in assay [9].
On to `C=C(CCCC)/C(=C/C[C@H](OC(=O)c1ccncc1)c1ccccc1OCCO)c1cc(C(=O)OC)ccc1OC`, for which the composite z-score was 2.75 in assay [1]; 0.488 in assay [2]; 0.0357 in assay [3]; 0.013 in assay [4]; 0.95 in assay [5]; 0.969 in [6]. For the same compound, the results for the composite z-score (in the assay with Lefty1; in assay [8]) were 0.979 and -0.0208, respectively. For the same compound, the z-score in assay [7] is 2.03; in assay [9], -0.776 (inactive).
Regarding `CN1C(=O)C2C=CC(C(O)c3ccc(-c4ccccc4)s3)N(NC(=O)OC(C)(C)C)C2C1=O` (stereo not given), the composite z-score in assay [1] was determined as 0.847; in [2], 1.14; in assay [3], 0.154; in assay [4], 1.04; in [5] it was 0.807; in assay [6] it was 0.498. Also, the composite z-score is -0.0773 in the assay on Lefty1 and 0.904 in [8]. Moreover, the z-score is 0.237 in assay [7] and 0.626 (inactive) in [9].
As to `CCOC(=O)C[C@H]1[C@H](OC(=O)Cc2ccc3c(c2)OCO3)[C@@H](NC(=O)Cc2ccc(OC)cc2)c2cc(OCCCO)ccc2N1C(=O)Cc1ccc(OC)cc1`, the composite z-score in [1] was 0.247; in [2], 0.173; in [3] it was -0.113; in assay [4], 0.239; in [5], -0.147; in assay [6] it was -0.0689. The results for the composite z-score (in the assay with Lefty1; in assay [8]) were 0.0681 and -0.002, respectively. For the same compound, the results for the z-score in assay [7] and in [9] were 1.39 and -0.127 (inactive), respectively.
